# Out of some 5,500 compounds screened, about 2,000 (36%) were called active. Roughly 18% stayed inconclusive and do not appear here. The list shows a part of the results. Values without a mark were called inactive. Rule as the data show it: active = normalized growth mostly below about 0.91 (no sharp cut-off); inconclusive = no clear call, values can overlap the other calls; inactive = mostly above about 0.92.
# Assay: chemical genetic growth profiling, strain panel (AID 1159580);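 also: tested at 20 µM; growth read once vehicle control cultures reached saturation at 30 °C; 1 = growth at the plate median or of vehicle wells; lower values mean less growth of the strain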
# Conditions: S. cerevisiae deletion strains, growth OD
structure (smiles),measurement,setting,value
Cc1ccc(S(=O)(=O)Nc2nc(-c3ccc(C)c(Cl)c3)c(C)s2)cc1,normalized growth,"locus YAR019C, strain CDC15, active compounds read low",0.994
same,normalized growth,"locus YBL105C, strain PKC1, active compounds read low",0.99
same,normalized growth,"locus YBR135W, strain CKS1, active compounds read low",0.98
same,normalized growth,"locus YBR136W, strain MEC1, active compounds read low",0.991
same,normalized growth,"locus YBR160W, strain CDC28, active compounds read low",0.988
same,normalized growth,"locus YDL017W, strain CDC7, active compounds read low",0.991
same,normalized growth,"locus YDL028C, strain MPS1, active compounds read low",0.988
same,normalized growth,"locus YDL101C, strain DUN1, active compounds read low",0.989
same,normalized growth,"locus YDL108W, strain KIN28, active compounds read low",0.993
same,normalized growth,"locus YDL132W, strain cdc53, active compounds read low",0.983
same,normalized growth,"locus YDL214C, strain PRR2, active compounds read low",0.989
same,normalized growth,"locus YDR052C, strain DBF4, active compounds read low",0.983
same,normalized growth,"locus YDR054C, strain cdc34, active compounds read low",0.989
same,normalized growth,"locus YDR226W, strain ADK1, active compounds read low",0.985
same,normalized growth,"locus YDR477W, strain SNF1, active compounds read low",1.04
same,normalized growth,"locus YER123W, strain YCK3, active compounds read low",1.02
same,normalized growth,"locus YER133W, strain GLC7, active compounds read low",1.02
same,normalized growth,"locus YFL009W, strain cdc4, active compounds read low",0.989
same,normalized growth,"locus YFL029C, strain CAK1, active compounds read low",0.998
same,normalized growth,"locus YFR003C, strain YPI1, active compounds read low",0.992
same,normalized growth,"locus YFR019W, strain FAB1, active compounds read low",1.02
same,normalized growth,"locus YFR028C, strain CDC14, active compounds read low",0.99
same,normalized growth,"locus YGR040W, strain KSS1, active compounds read low",1.02
same,normalized growth,"locus YGR092W, strain DBF2, active compounds read low",1.01
same,normalized growth,"locus YHR030C, strain SLT2, active compounds read low",1.77 [resistant] (active)
same,normalized growth,"locus YHR079C, strain IRE1, active compounds read low",2.3 [resistant] (active)
same,normalized growth,"locus YHR205W, strain SCH9, active compounds read low",0.942
same,normalized growth,"locus YIL147C, strain SLN1, active compounds read low",0.983
same,normalized growth,"locus YJL095W, strain BCK1, active compounds read low",1.77 [resistant] (active)
same,normalized growth,"locus YJL128C, strain PBS2, active compounds read low",0.925
same,normalized growth,"locus YJL157C, strain FAR1, active compounds read low",1.02
same,normalized growth,"locus YJR016C, strain ILV3, active compounds read low",0.979
same,normalized growth,"locus YJR066W, strain TOR1 (second series), active compounds read low",1.04
same,normalized growth,"locus YKL048C, strain ELM1, active compounds read low",0.986
same,normalized growth,"locus YKL067W, strain YNK1, active compounds read low",0.997
same,normalized growth,"locus YKL101W, strain HSL1, active compounds read low",0.981
same,normalized growth,"locus YKL193C, strain SDS22, active compounds read low",0.986
same,normalized growth,"locus YKL203C, strain TOR2, active compounds read low",1.08
same,normalized growth,"locus YLR113W, strain HOG1, active compounds read low",1.41 [resistant] (active)
same,normalized growth,"locus YLR133W, strain CKI1, active compounds read low",0.995
same,normalized growth,"locus YLR403W, strain SFP1, active compounds read low",1.02
same,normalized growth,"locus YML070W, strain DAK1, active compounds read low",0.99
same,normalized growth,"locus YMR001C, strain CDC5, active compounds read low",0.988
same,normalized growth,"locus YMR205C, strain PFK2 (second series), active compounds read low",0.987
same,normalized growth,"locus YMR277W, strain FCP1, active compounds read low",0.992
same,normalized growth,"locus YNL006W, strain LST8, active compounds read low",0.981
same,normalized growth,"locus YNL020C, strain ARK1, active compounds read low",0.996
same,normalized growth,"locus YNL161W, strain CBK1, active compounds read low",0.992
same,normalized growth,"locus YNL207W, strain RIO2, active compounds read low",0.996
same,normalized growth,"locus YNL222W, strain SSU72, active compounds read low",0.996
same,normalized growth,"locus YNL307C, strain MCK1 (second series), active compounds read low",0.982
same,normalized growth,"locus YOL078W, strain AVO1, active compounds read low",0.991
same,normalized growth,"locus YOL136C, strain PFK27, active compounds read low",0.987
same,normalized growth,"locus YOR061W, strain CKA2, active compounds read low",1.02
same,normalized growth,"locus YOR119C, strain RIO1, active compounds read low",1.05
same,normalized growth,"locus YOR231W, strain MKK1, active compounds read low",2.03 [resistant] (active)
same,normalized growth,"locus YOR329C, strain SCD5, active compounds read low",0.985
same,normalized growth,"locus YPL031C, strain PHO85, active compounds read low",1.02
same,normalized growth,"locus YPL153C, strain RAD53, active compounds read low",1.01
same,normalized growth,"locus YPL204W, strain HRR25, active compounds read low",1.03
same,normalized growth,"locus YPL209C, strain IPL1, active compounds read low",0.986
same,normalized growth,"locus YPL256C, strain CLN2, active compounds read low",1.74 [resistant] (active)
same,normalized growth,"locus YPR025C, strain CCL1, active compounds read low",0.985
same,normalized growth,"locus YPR106W, strain ISR1, active compounds read low",0.992
same,normalized growth,"locus YPR111W, strain DBF20, active compounds read low",0.987
same,normalized growth,"strain NNK1, active compounds read low",0.995
same,normalized growth,"strain TSCII, active compounds read low",0.994

# — PubChem BioAssay AID1159580 (chemical genetic matrix, 2015)
